Laboratory results as given in PubChem BioAssay (NCI).
The panel holds about 83,000 compounds, 20% with a hit somewhere; the sample as a whole holds those more often.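 The endpoint reported here, percent growth, reads 100 for growth as untreated, 0 for no net growth and -100 for all cells dead.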 Unmarked numbers belong to inactive results. Activity calls are given as the source filed them. Rule for the calls: active = growth percent below 10; inactive = the rest.

Assays:
Test in all cases: NCI-60 one-dose screen, 48 h (100 = growth as untreated, 0 = no growth, -100 = all killed)
Conditions in all cases: 10 µM unless noted
[1] = system: T-47D breast
[2] = system: BT-549 breast
[3] = system: MDA-MB-435 melanoma
[4] = system: SW-620 colon
[5] = system: MCF7 breast
[6] = system: HCT-116 colon
[7] = system: HCC-2998 colon
[8] = system: KM12 colon

Row | SMILES | growth [1] | growth [2] | growth [3] | growth [4] | growth [5] | growth [6] | growth [7] | growth [8]
1 | Cc1[nH]c(-c2nc3ccccc3[nH]2)c(C)c1C(=O)N1CCOCC1 | 99.1% | 99% | 99.7% | 96.3% | 93.3% | 101% | 97.9% | 105%
2 | COc1cc(-c2ccc(N=Nc3c(O)c(C(=O)Nc4ccccc4OC)cc4ccccc34)c(OC)c2)ccc1N=Nc1c(O)c(C(=O)Nc2ccccc2OC)cc2ccccc12 | 103% | 90.2% | 99.9% | 91.8% | 91.1% | 81.8% | 97.7% | 94.8%
3 | O=[N+]([O-])c1ccc(-c2cc3c(Nc4ccc(Cl)c(C(F)(F)F)c4)ncnc3s2)cc1 | -6.08% (active) | 8.01% (active) | 5.4% (active) | 16.8% | 3.55% (active) | 6.29% (active) | 19.2% | 10.9%
4 | CN(C)c1ccc(C#Cc2c(F)cccc2Cl)cc1 | 41.8% | 98.2% | 99.8% | 96% | 39.5% | 84.8% | 76.2% | 85.4%
5 | CCN(CC)CCCC(C)NCc1ccccc1 (centres undefined) | 105% | 85.2% | 100% | 105% | 93.8% | 90.8% | 99.5% | 96.9%
6 | Nc1nc(I)c2ncn(C3OC(CO)C(O)C3O)c2n1 (centres undefined) | 94.9% | 69.7% | 91.6% | 114% | 96.6% | 110% | 103% | 115%
7 | CCOC(=O)c1nnn(-c2ccccc2)c1C1=CN(C)CCC1 | 93.3% | 99.4% | 105% | 101% | 92.9% | 87.7% | 95.9% | 99.9%
8 | O=C(/C=C/C12c3ccccc3C(c3ccccc31)C1C(=O)N(c3ccc(Cl)cc3)C(=O)C12)c1ccccn1 (centres undefined) | -3.33% (active) | -49.6% (active) | -29.1% (active) | -12.4% (active) | 2.48% (active) | -69.2% (active) | -87.4% (active) | -60.8% (active)
9 | O=S(=O)(Cc1ccccc1)c1nc2ccccc2s1 | 76.4% | 35.8% | 49% | 26.3% | 30.5% | 9.47% (active) | 103% | 93%
10 | Cc1cnc(Nc2ccc(N3CCN(C)CC3)cc2)nc1Nc1ccc(Cl)c(NS(=O)(=O)C(C)(C)C)c1 | 39.8% | -5.14% (active) | 31.6% | 1.76% (active) | 5.84% (active) | 8.83% (active) | -48.1% (active) | 8.8% (active)
11 | COc1ccc(-c2cc(-c3ccc(Nc4nc(Nc5ccccc5)nc(Nc5ccc(Cl)cc5)n4)cc3)nc(N)n2)cc1 | 35.5% | 82.1% | 66.6% | 80% | 22.6% | 38.1% | -7.72% (active) | 39.9%
12 | COc1cc(/C=C2\C=C(c3ccccc3)N(CCc3ccccc3)C2=O)cc(OC)c1OC | 56.9% | 91.3% | 89.5% | 85.2% | 70.9% | 52.2% | 102% | 80.6%
13 | CCn1c(Sc2nnc(NC(=O)CSC(=S)N3CCCCC3)s2)nc2c1c(=O)n(C)c(=O)n2C | 86.9% | 79.7% | 6.74% (active) | 61.8% | 91.9% | 87.7% | 81.9% | 64.2%
14 | O=c1cc(-c2ccc(OCc3ccccc3)cc2)oc2c(I)c(OCc3ccccc3)cc(OCc3ccccc3)c12 | 104% | 101% | 102% | 106% | 101% | 95.8% | 105% | 91.8%
15 | C=C(C)[C@@H]1CC[C@@]2(C(=O)O)CC[C@]3(C)C(CCC4[C@@]5(C)CCC(OS(=O)(=O)c6ccccc6)C(C)(C)C5CC[C@]43C)C12 (some centres undefined) | 34.9% | 58.9% | 59.4% | 48.8% | 50.6% | 25.7% | 33.9% | 31.4%
16 | COc1ccc(-n2sc(=O)n(Cc3ccc(COC(=O)C(C)c4ccc(CC(C)C)cc4)cc3)c2=O)cc1 (centres undefined) | 10.6% | 52.8% | 22% | -12.5% (active) | 17.8% | -31.9% (active) | 83.9% | 85.8%
17 | COc1ccc(OC)c(C(=O)Nc2cccc(-c3cc(=O)c4ccccc4o3)c2)c1 | 85.6% | 88.2% | 96.2% | 96.8% | 92% | 88% | 104% | 92.5%
18 | O=C1NCC(=O)N(Cc2ccco2)[C@H]1Cc1ccccc1 | 88% | 95.5% | 104% | 107% | 91.5% | 95.9% | 109% | 103%
19 | NS(=O)(=O)Oc1ccc(NC(=O)C23CC4CC(CC(C4)C2)C3)cc1Cl | 75.4% | 99.3% | 99.5% | 106% | 97.3% | 107% | 103% | 95.8%
20 | O=C1Nc2ccccc2SC1c1ccccc1Cl (centres undefined) | 92.9% | 82.9% | -12.6% (active) | 75.5% | 119% | 105% | 124% | 53.7%
21 | CCOC(=O)c1c(C)nc2c(c1N)/C(=C/c1cc(OC)c(OC)c(OC)c1)C(=O)N2c1ccc(OC)cc1 | 73.2% | 46.7% | 49.5% | 30.9% | 14.6% | -0.0724% (active) | 95.9% | 43.7%
22 | CN(C)CCN1C(=O)c2cccc3c(-c4ccc(-c5nc6c7ccccc7c7ccccc7c6[nH]5)cc4)ccc(c23)C1=O | 86.7% | 104% | 114% | 86% | 36.2% | 65.1% | 104% | 75.8%
23 | COc1ccc(OC)c(/C=C2\COc3ccc(O)c(O)c3C2=O)c1 | 25.2% | 39% | 12.1% | 9.79% (active) | 14.9% | 3.33% (active) | 53.9% | 16.4%
24 | Clc1ccc(-c2nc(NCCc3ccccc3)nc3c(NCCc4ccccc4)cnn23)cc1 | 63.3% | 63.6% | 42.6% | 33.5% | 31.1% | 28.6% | 72.4% | 70%
25 | Nc1ccc(CCCCc2ccccc2)c(Cl)c1 | 89.9% | 91.9% | 99.1% | 92.3% | 98.6% | 92.6% | 113% | 101%
26 | CCc1cc(Cc2cc(CC)cc(C(C)(C)C)c2O)c(O)c(C(C)(C)C)c1 | -0.979% (active) | 40.5% | 18.4% | 23.3% | 11.2% | 6.96% (active) | 4.71% (active) | 19.4%
27 | COc1ccc(-c2nc3ccccn3c2/C=C/C(=O)c2cc(OC)c(OC)c(OC)c2)cc1 | 26.6% | 61.7% | 38.6% | 49.7% | 18.8% | 11.6% | 61.1% | 46.3%
28 | CC(C)N(CCOC(=O)Nc1ccccc1Cl)C(C)C | 107% | 88.5% | 113% | 103% | 104% | 84.9% | 102% | 104%
